# Measured values taken from PubChem BioAssay AID1445 (SRMLSC, 2008).
# In all, about 220,000 compounds went through this assay and about 910 (0.41%) were called active.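 The calls were made as follows: active = primary inhibition above the hit cutoff, then over 50% inhibition at one or more dose response concentrations (cut at about 23% in these data, passing the limit was not always enough); inconclusive = conflicting primary data, or primary hits not chosen for dose response; inactive = low primary inhibition, or under 50% at every dose.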 The list comes from a sample in which actives are over-represented; it also holds similar structures and randomly drawn compounds. Entries with a potency or affinity are not part of this list.
# Biological target: Aminopeptidase N (Plasmodium falciparum (isolate 3D7)) (UniProt O96935)
# Sequence (O96935 whole entry, looked up): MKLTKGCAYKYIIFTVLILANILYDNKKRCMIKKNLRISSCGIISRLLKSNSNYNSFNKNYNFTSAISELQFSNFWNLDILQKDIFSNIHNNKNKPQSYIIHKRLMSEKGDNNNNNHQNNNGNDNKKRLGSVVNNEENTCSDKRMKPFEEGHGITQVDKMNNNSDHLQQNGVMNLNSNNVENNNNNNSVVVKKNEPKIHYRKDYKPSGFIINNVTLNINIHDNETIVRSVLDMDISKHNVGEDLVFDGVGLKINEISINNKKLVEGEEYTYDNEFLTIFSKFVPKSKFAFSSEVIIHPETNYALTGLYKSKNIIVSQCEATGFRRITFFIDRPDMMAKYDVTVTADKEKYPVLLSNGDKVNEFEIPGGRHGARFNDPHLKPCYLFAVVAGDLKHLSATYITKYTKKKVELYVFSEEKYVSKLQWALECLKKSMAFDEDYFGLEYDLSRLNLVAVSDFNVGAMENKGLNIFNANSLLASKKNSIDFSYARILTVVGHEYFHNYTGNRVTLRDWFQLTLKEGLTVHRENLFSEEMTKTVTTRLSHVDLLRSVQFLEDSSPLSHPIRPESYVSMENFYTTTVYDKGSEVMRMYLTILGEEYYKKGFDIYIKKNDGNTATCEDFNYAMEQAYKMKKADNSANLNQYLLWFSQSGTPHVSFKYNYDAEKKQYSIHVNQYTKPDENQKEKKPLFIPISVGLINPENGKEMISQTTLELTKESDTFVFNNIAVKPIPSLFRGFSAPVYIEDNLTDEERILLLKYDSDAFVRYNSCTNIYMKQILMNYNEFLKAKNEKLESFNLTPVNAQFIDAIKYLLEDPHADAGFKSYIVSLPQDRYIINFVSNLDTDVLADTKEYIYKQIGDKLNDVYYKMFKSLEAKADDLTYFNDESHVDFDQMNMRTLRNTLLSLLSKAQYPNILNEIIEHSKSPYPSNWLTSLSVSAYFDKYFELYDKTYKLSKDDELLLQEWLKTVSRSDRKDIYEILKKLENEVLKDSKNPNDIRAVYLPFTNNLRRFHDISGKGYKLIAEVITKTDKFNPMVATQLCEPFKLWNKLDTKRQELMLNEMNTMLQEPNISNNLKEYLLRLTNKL
# Assay: P. falciparum M1AAP inhibitors, biochemical, fluorogenic H-Leu-NHMec substrate, 1536-well (AID 1445);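 also: plate controls were DMSO full reaction for no effect and no enzyme background for full effect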
# Settings: recombinant M1AAP, H-Leu-NHMec fluorogenic kinetic assay; at 30 µM, active compounds read high unless noted
row,Structure (SMILES),inhibition
1,CCN(CC)CC(C)CNC(=O)CN1C(=O)CSc2ccc(S(=O)(=O)N3CCOCC3)cc21 (centres undefined),8.54% (inactive)
2,O=C(CCc1nnc(Cc2c[nH]c3ccccc23)o1)NC(C1CC1)C1CC1,1.78% (inactive)
3,O=C1NC(=O)/C(=C\c2ccccc2OCc2ccccc2)S1,12.7% (inactive)
4,COc1ccc2nc(SCC(=O)N3CCCCCC3)c(C#N)cc2c1,6.08% (inactive)
5,CC(=O)Nc1ccccc1-c1nc2ccc(C(=O)N3CCN(c4cc(C)ccc4C)CC3)cc2[nH]c1=O,4.66% (inactive)
6,COc1cc(NC(=O)c2ccc([N+](=O)[O-])o2)ccc1NC(=O)c1cccs1,4.73% (inactive)
7,O=S(=O)(Nc1nc2ccccc2nc1Nc1ccc2c(c1)OCCO2)c1cccs1,47.2% (active)
8,COc1ccc(NC(=O)C2CCCN(S(=O)(=O)c3cccc4cccnc34)C2)cc1OC (centres undefined),28.4% (active)
9,CCN1C(=S)SC(=O)C1=C1C=C(C)N(CCO)C(C)=C1,26.2% (active)
10,O=C(CCCO)CCCCCCCCC[C@H]1N[C@H](CO)[C@@H](O)[C@@H]1O,7.45% (inactive)
11,Cc1ccc(C)c2[nH]c(=O)c(C(c3nnnn3Cc3ccco3)N3CCc4ccccc4C3)cc12 (centres undefined),24.6% (active)
12,COc1ccccc1NC(=O)c1ccc(-n2cncn2)nc1,18.8% (inactive)
13,COc1ccc(-c2nn(-c3ccccc3)cc2/C=C/C(=O)OCC(=O)Nc2cccc(C#N)c2)cc1,0.99% (inactive)
14,CN1CCc2c(OCc3ccc(F)cc3)cccc2C1=O,3.15% (inactive)
15,O=C(c1nc2ccccn2c1CN1CCC(Cc2ccccc2)CC1)N1CCCC1,5.48% (inactive)
16,CCCCCCCCC[n+]1cccc2c3ccccc3ccc21,18.5% (inactive)
17,N/C(=N\OC(=O)CCCOc1ccccc1)c1ccncc1,2.2% (inactive)
18,O=C(O)CCCC(=O)N1N=C(c2ccccc2)CC1c1cccs1 (centres undefined),-2.7% (inactive)
19,COC(=O)c1cc(=O)n(Cc2ccc3c(c2)OCO3)c(=Nc2ccccc2)s1,26.5% (active)
20,CC1CCN(C(=O)C2CCN(S(=O)(=O)c3cc(Cl)ccc3Cl)CC2)CC1,0.81% (inactive)
21,CCOc1ccccc1NC(=O)Nc1cnccn1,8.05% (inactive)
22,CCn1c(CCNC(=O)c2cccs2)nnc1SCC(=O)Nc1ccc(Cl)cc1,2.16% (inactive)
23,Cc1cccc(-c2nc3ccccc3c(=O)n2NC(=O)c2cccnc2Cl)c1,8.24% (inactive)
24,COc1ccc2[nH]cc(CCN=C3SCC(=O)N3C)c2c1,-3.56% (inactive)

row,Structure (SMILES),inhibition
1,O=C(COc1ccc(Br)cc1CO)Nc1ccccc1,9.17% (inactive)
2,Cc1cccc(Nc2c(-c3ccc(N4CCOCC4)cc3)nc3ncccn23)c1,1.09% (inactive)
3,Cc1nc2ccccc2c2oc(C(=O)N3CCN(C(=O)c4ccco4)CC3)cc12,25.5% (active)
4,CCCCN(C)Cc1c(O)ccc2c(-c3ccccc3)cc(=O)oc12,3.86% (inactive)
5,Cc1c(C(=O)NCc2ccccn2)oc2ccc(S(=O)(=O)N3CCOCC3)cc12,-1.02% (inactive)
6,COc1ccc(/C=C/C(=O)Nc2sc(Cc3ccccc3)c(C)c2C(N)=O)cc1,10.2% (inactive)
7,NC(=O)C1CCCN(C(=S)Nc2ccccc2)C1 (centres undefined),0.97% (inactive)
8,O=C(Nc1ccc2oc(-c3ccccc3)nc2c1)c1ccccc1F,4.36% (inactive)
9,COc1cccc(-n2c(SCC(=O)NCc3ccco3)nnc2-c2c[nH]c3ccccc23)c1,16.4% (inactive)
10,O=C1NCC(COCc2ccco2)O1 (centres undefined),-4.49% (inactive)
11,CC1=C(C(N)=O)C(c2cccs2)NC(=O)N1 (centres undefined),0.41% (inactive)
12,O=S(=O)(Nc1nc2ccccc2nc1Nc1ccc2c(c1)OCO2)c1ccccc1,33.5% (inactive)
13,O=C1CC(c2ccccc2F)c2c(c3ccccc3[nH]c2=O)O1 (centres undefined),0.7% (inactive)
14,COC(=O)C1=C(N)Oc2cc(C)n(CCCn3ccnc3)c(=O)c2C1c1ccc(Cl)cc1 (centres undefined),27.9% (active)
15,O=C(CSc1nc(-c2cccs2)cc(C(F)(F)F)n1)NCc1ccco1,8.47% (inactive)
16,COc1cc2nc(C3CCC3)n(NC(=O)c3ccco3)c(=O)c2cc1OC,11.3% (inactive)
17,CCN(CC)Cc1c(O)c(Cl)cc2c(C)c(C)c(=O)oc12,23.6% (active)
18,O=c1[nH]c2cc(Cl)c([N+](=O)[O-])nc2[nH]1,11.7% (inactive)
19,CCCCc1[nH]c(=O)c(C#N)c2c1CSC(C)(C)C2,23.7% (active)
20,O=C(CSc1nc2ccccc2s1)NCCOc1ccc(Cl)cc1,-0.05% (inactive)
21,CCN(CC)CCSc1nc2ccc(OC)cc2[nH]1,1.77% (inactive)
22,CCn1c(SCC(=O)NCCc2ccccc2)nnc1-c1cccs1,8.15% (inactive)
23,CCCCc1cc(=O)oc2cc(OCC(=O)N(CC)CC)c(Cl)cc12,6.8% (inactive)
24,NC(=O)Cn1nc([N+](=O)[O-])nc1Oc1ccccc1C(=O)N1CCOCC1,3.73% (inactive)

row,Structure (SMILES),inhibition
1,Cc1cccc(NC(=S)NC(NC(=O)c2ccco2)C(Cl)(Cl)Cl)c1 (centres undefined),18.2% (inactive)
2,CC1=CC2=NC(=O)/C(=C\c3cccn3CCOc3cc(C)cc(C)c3)C(=N)N2O1,4.33% (inactive)
3,CCc1nnc(NS(=O)(=O)c2ccc(NC(=S)NC(=O)c3ccc(F)cc3)cc2)s1,22.7% (inactive)
4,O=C(Nc1ccc(F)cc1F)c1ccccc1-c1ccccc1,-1.46% (inactive)
5,CCCNc1ncccc1C(N)=O,-1.06% (inactive)
6,O=C(CCCC(=O)N(CC(=O)NC1CCCC1)Cc1ccc2c(c1)OCO2)Nc1ccccn1,8.73% (inactive)
7,Nc1ccc2nc(-c3ccc(Cl)cc3)[nH]c2c1,14% (inactive)
8,Clc1ccc(/C=N/Nc2nnc(Cl)c3ccccc23)cc1,14.4% (inactive)
9,CC1=CC(C)(C)NC(=S)N1c1ccccc1C,0.18% (inactive)
10,CCOC(=O)CC(NC(C)=O)c1ccc([N+](=O)[O-])cc1 (centres undefined),2.95% (inactive)
11,Cc1ccc(N=N/C(=C\O)C(=O)c2ccncc2)cc1,27.6% (active)
12,O=C(O)C(Cc1ccccc1)N1C(=O)/C(=C/c2cccs2)SC1=S (centres undefined),11.1% (inactive)
13,Cc1cccc(-n2cc(CN(C)Cc3nccn3C)c(-c3cccc(F)c3)n2)c1,4.73% (inactive)
14,CCCc1c(C(=O)NNc2cc(C(F)(F)F)ccc2Cl)cnn1-c1ccccc1,-1.62% (inactive)
15,COc1ccc(S(=O)(=O)N2CCC(NC(=O)C(Cc3cccc(OC)c3OC)NC(C)=O)CC2)cc1 (centres undefined),12.2% (inactive)
16,Cc1cc(NS(=O)(=O)c2ccc(Nc3nc(-c4sc(N)nc4C)cs3)cc2)no1,17.9% (inactive)
17,O=C(CSc1nc(O)cc(=O)[nH]1)N1c2ccccc2Sc2ccccc21,18.4% (inactive)
18,CC(=O)CSc1nc(-c2cccs2)c(C#N)c(=O)[nH]1,7.78% (inactive)
19,N#CC(C#N)=C1C=CC=CN1/C(=C\c1ccco1)C(=O)c1ccc(Cl)cc1,17.2% (inactive)
20,CSc1nc2c(c(=O)n1-c1ccccc1)SCC2,9.44% (inactive)
21,Cc1cccc(S(=O)(=O)Nc2nc3ccccc3nc2NCc2ccco2)c1,14.8% (inactive)
22,O=C(NCc1ccccn1)C(=O)Nc1ccccc1,1.97% (inactive)
23,O=C(NCc1ccc2c(c1)OCO2)C1CCN(S(=O)(=O)N2CCCCC2)CC1,10.8% (inactive)
24,CNc1oc(-c2cccs2)nc1C#N,13% (inactive)

row,Structure (SMILES),inhibition
1,COc1ccccc1N(C)S(=O)(=O)c1ccc(C(=O)OCC(=O)Nc2cc(C)on2)cc1,-7.23% (inactive)
2,O=C(O)c1ccc(Nc2nc(-c3cccnc3)nc3ccccc23)cc1,10.8% (inactive)
3,CCCCOC(=O)Nc1nnc(CCOCC)s1,2.38% (inactive)
4,CCOC(=O)c1c(NC(=O)CSc2nnc(-c3ccccc3)n2CC)sc(C(C)=O)c1C,5.61% (inactive)
5,CC(C)Cc1nnc(NC(=O)CSc2nc(O)c(-c3ccccc3)c(=O)[nH]2)s1,4.36% (inactive)
6,O=C(CSc1nnc(-c2ccccn2)n1Cc1ccccc1)N1CCOCC1,2.23% (inactive)
7,COc1cccc(-c2nnc(SCN3C(=O)c4ccccc4C3=O)n2C)c1,-1.36% (inactive)
8,COc1ccccc1NC(=O)CSc1nnc(-c2ccoc2C)n1CCc1ccccc1,24.7% (active)
9,CCOc1ccc(NC(=O)CN(C)C(=O)C2CCCC2)cc1OCC,8.15% (inactive)
10,COc1ccc(NC(=O)CSc2nnc(Cc3cccn3C)n2-c2ccc(OC)cc2)cc1,5.21% (inactive)
11,CNCc1ccccc1Sc1ccc(OC)cc1,-3.58% (inactive)
12,Cc1ccc(NC(=O)c2cc(-c3ccco3)on2)cc1C,3.16% (inactive)
13,CCOC(=O)c1cc(-c2cc3ccccc3o2)nc2c1c(=O)[nH]c(=O)n2CCOC,6.31% (inactive)
14,CCCCCCCC(=O)NC1=NC(=O)C(C)(C)S1,-0.69% (inactive)
15,COc1cc(NC(=S)N2CCCC(CO)C2)cc(OC)c1 (centres undefined),-7.92% (inactive)
16,CC(Oc1cc(F)ccc1[N+](=O)[O-])C(=O)N(C)CC(=O)Nc1ccccc1C(F)(F)F (centres undefined),7.16% (inactive)
17,Cc1cc(C)c2c(-n3cccc3)c(C(=O)NNS(=O)(=O)c3ccc(F)cc3)sc2n1,-2.28% (inactive)
18,c1ccc(OCc2nn3c(-c4ccco4)nnc3s2)cc1,-2.34% (inactive)
19,CCN(CC)c1nc2ccccc2nc1-n1nc(C)cc1C,25.1% (active)
20,COc1cc(-c2cc(=O)c3c(O)cc(O)cc3o2)ccc1O,12.4% (inactive)
21,CSc1nnnn1-c1ccc(C(=O)O)cc1,5.73% (inactive)
22,O=C(O)c1ccc(-c2ccccn2)s1,0.37% (inactive)
